Measured values: PubChem BioAssay AID463173 (ICCB-Longwood Screening Facility, Harvard Medical School, 2010)
The campaign covered roughly 52,000 compounds. About 4,300 (8.3%) were called active. Many of the other results were omitted from the sample, so actives are more common in it than they were. Values without a mark were called inactive. Cut-off read from the data, not from the text of the source: active = survival mostly below about 52% (no sharp cut-off); inactive = mostly above about 56%.

Each molecule was assayed on DeltatarO mutant (assay: S. aureus survival, RN4220 and DeltatarO strains – OD600, teichoic acid synthesis inhibitors, primary screen (AID 463173)). Conditions: S. aureus RN4220 wild type/DeltatarO growth, OD600, 18 h, stronger effect = lower value, screened at 18.75 µg/mL (by protocol).
`COc1ccc(OC)c(CCNC(=O)CCn2c(=O)c3cccn3c3cccnc32)c1` gave a survival of 84%. For `COc1ccccc1N1CCN(C(=O)c2cc(S(=O)(=O)N3CCC(C)CC3)cn2C)CC1`, the survival was 32% (active). For `COc1cc(Nc2nc(SCc3ccccc3F)nc3ccccc23)cc(OC)c1`, the survival was 118%. `COc1ccc(OCC(=O)Nc2nnc(S(=O)(=O)N3CCc4ccccc43)s2)cc1` showed a survival of 70%. Work on `O=C1c2oc3ccc(F)cc3c(=O)c2C(c2cccc([N+](=O)[O-])c2)N1CCCN1CCOCC1` (configuration not stated) yielded a survival of 84%. For `CCCN1CCN(c2ncc3c(n2)CCN(Cc2ccc(OC)c(OC)c2OC)C3)CC1`, the survival was 83%. For `CCOc1ccc(OCC)c(NC(=O)C(NS(=O)(=O)c2cccs2)c2ccccc2)c1` (configuration not stated), the survival was 66%. With `O=C(COc1ccc(Cl)cc1)Nc1nnc(S(=O)(=O)N2CCCCCC2)s1` the survival was 55% (active). `O=C(NCCc1ccccc1)C(=O)NCC(c1ccco1)S(=O)(=O)c1cccs1` (configuration not stated) was tested, and the survival was 94%. In the case of `CCc1ccc(C(=O)c2cn(CC(=O)Nc3ccc4c(c3)OCO4)c3ccc(Cl)cc3c2=O)cc1`, the survival is reported as 72%. For `Cc1cc(C)c(Cn2c(=O)n(-c3ccccc3Cl)c(=O)c3c(C)c(C(=O)N(C)C)sc32)c(C)c1`, the survival was 86%. With `CCOC(=O)c1cnc2c(C)cc(C)cc2c1Nc1ccccc1OCC` the survival was -1% (active). With `O=C(Nc1ccc(F)c(Cl)c1)C1CCN(c2ncccn2)CC1` the survival was 63%. For `COc1ccccc1C(=O)NCCn1cc(SCc2ccc(C)cc2)c2ccccc21`, the survival was 22% (active). `CC1CN(C(=O)CCC(=O)Nc2cc(F)ccc2F)c2ccccc2S1` (configuration not stated) gave a survival of 51%. `O=C(NCc1cccn1Cc1ccccc1)Nc1ccc(Br)cc1F` was tested, and the survival was 66%. In the case of `COc1ccc(-c2cc(C(=O)NCCc3ccccc3)c3c(-c4ccccc4)[nH]nc3n2)cc1`, the survival is reported as 87%. In the case of `COc1ccccc1CNC(=O)CCC1N=C2c3ccccc3N=C(SCC(=O)Nc3ccc(F)cc3)N2C1=O` (configuration not stated), the survival is reported as 84%. Work on `O=C(NCc1cccc(Cl)c1)c1ccc2c(Cl)c3c(nc2c1)CCCC3` yielded a survival of 48%. `CCOc1ccc(NC(=O)N(C(C)C)C2CCN(C(C)=O)CC2)cc1` gave a survival of 76%. In the case of `Cc1cccc(NS(=O)(=O)c2ccc3[nH]c(=O)[nH]c3c2)c1C`, the survival is reported as 78%. In the case of `O=C(Nc1c(C(=O)Nc2ccc(F)cc2)oc2ccccc12)c1cc2ccccc2o1`, the survival is reported as 47% (active). Molecule `CC(=O)c1cccc(NC(=O)CCn2nc(C)c(S(=O)(=O)N3CCCCC3)c2C)c1` has a survival of 134%. `COc1cccc(C(=O)n2nc(-c3cccnc3)nc2NCc2ccc(F)cc2)c1` gave a survival of 71%. `CCc1ccc(NC(=O)Cn2c(=O)n(CCCCC(=O)NCc3ccc4c(c3)OCO4)c(=O)c3ccccc32)cc1` was tested, and the survival was 87%. Work on `COc1ccccc1C(=O)n1nc(-c2ccccc2)nc1NCc1ccc(Cl)cc1` yielded a survival of 56%. In the case of `CCc1ccccc1NC(=O)CSc1nncn2c1cc1oc(C)cc12`, the survival is reported as 62%. Work on `Cc1cccc(C)c1NC(=O)c1ccc2nc(CCc3ccccc3)oc2c1` yielded a survival of 69%. `O=C1CC(c2cccc(O)c2)c2c(nc(SCc3ccccc3F)[nH]c2=O)N1` (configuration not stated) was tested, and the survival was 106%. With `CCOC(=O)C1CCN(c2nc(-c3ccc(Br)cc3)nc3ccccc23)CC1` the survival was 83%. `CCOC(=O)c1sc2ccccc2c1S(=O)(=O)Nc1c(C)cccc1C` gave a survival of 70%. `CCCC12CN3CC(CCC)(CN(C1)C3c1ccc(OC(C)C)cc1)C2=O` (configuration not stated) was tested, and the survival was 21% (active). Work on `COc1ccc(-n2c(SCc3ccccc3F)nc3c([nH]c4ccccc43)c2=O)cc1OC` yielded a survival of 68%. Molecule `COc1ccc(OC)c(NC(=O)CCc2nc(-c3ccc(C)cc3)no2)c1` has a survival of 70%. Work on `CCCOc1ccc(C(=O)N(Cc2ccc(Cl)cc2)Cc2ccco2)cc1` yielded a survival of 50%. For `Cc1n[nH]c(C)c1S(=O)(=O)N(CC(=O)Nc1ccc(C(F)(F)F)cc1)c1ccc(C(C)C)cc1`, the survival was 46% (active). For `CC(=O)Nc1nc(-c2cccs2)nc2c1c(=O)oc1ccccc12`, the survival was 92%. `CCS(=O)(=O)N1CCc2cc(C(=O)Nc3cccc(C)c3C)ccc21` showed a survival of 80%. Molecule `O=C(Nc1ccc2ncccc2c1)c1ccccc1` has a survival of 94%. Work on `Cc1ccc(C)c(CSc2cn(CCNC(=O)c3cccs3)c3ccccc23)c1` yielded a survival of 71%. In the case of `Cc1cc(N2CCCCC2)nc2ccc(NC(=O)c3cccc(F)c3)cc12`, the survival is reported as 83%. For `Cc1ccccc1-c1nc2cc(NC(=O)Cc3ccc(Cl)cc3)ccc2o1`, the survival was 66%. `COc1ccc(-c2nc3ccccc3s2)cc1NC(=O)COc1ccccc1C` showed a survival of 142%. `Cc1ccc(C(=O)Nc2nc(-c3nnn(-c4cccc(Cl)c4C)c3C)ns2)cc1C` showed a survival of 124%. With `COc1cc(N(C(=O)Cn2nnc3ccccc32)C(C(=O)NCC2CCCO2)c2ccc(F)cc2)ccc1-n1cnnn1` (configuration not stated) the survival was 105%. Molecule `N#Cc1ccccc1CSc1nc(N)cc(N)n1` has a survival of 106%. `Cc1cccc(NC(=O)c2ccc3c(c2)CCN3S(=O)(=O)c2ccccc2)c1C` was tested, and the survival was 38% (active). `O=C(CN1C(=O)COc2ccc(S(=O)(=O)N3CCCC3)cc21)N1CCN(c2ccc(F)cc2)CC1` gave a survival of 80%. In the case of `Cc1ccc2nc(-c3ccc(Cl)cc3)cc(C(=O)OCC(=O)c3ccccc3)c2c1`, the survival is reported as 58%. In the case of `CCCSc1ncc(Cl)c(C(=O)Nc2ccc(S(=O)(=O)N3CCCCC3C)cc2)n1` (configuration not stated), the survival is reported as 51%. `CCOc1ccc(NC(=O)CSc2cn(CC(=O)N3CCCCCC3)c3ccccc23)cc1` showed a survival of 95%. `COc1ccc(Cl)c2sc(NC(=O)c3ccc(S(=O)(=O)N4CCOCC4)cc3)nc12` showed a survival of 69%. Work on `CCOC(=O)C1CCCN(S(=O)(=O)c2ccc(N3CCCCS3(=O)=O)cc2)C1` (configuration not stated) yielded a survival of 55%. For `Cc1cccc2cc(CN(Cc3ccco3)C(=O)c3ccccc3)c(=O)[nH]c12`, the survival was 95%. `COc1ccc(CC(=O)Nc2nc3c(s2)CC(C(C)(C)C)CC3)cc1` (configuration not stated) was tested, and the survival was 29% (active). For `CCc1nnc(NC(=O)c2c(O)c3ccccc3n(C)c2=O)s1`, the survival was -1% (active). Molecule `O=c1oc2ccccc2c(N2CCN(c3ccccc3F)CC2)c1CN1CCCC1` has a survival of 89%.
